The values below come from PubChem BioAssay (EPA / NIEHS).

The source made the active and inactive calls. Rule for the calls: active = hit-call score of the fitted dose curve at least 0.9, where 1 is the maximum; inactive = score below 0.9.

The nature of test [1]: APR_HepG2_NuclearSize_24hr: Apredica 24-hour HepG2 Assay for Nuclear Size (AID 2282907). Conditions: high-content imaging, actives raise or lower the signal. The essentials:
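Compounds in DMSO (final 0.5%) were added to human HepG2 hepatoma cells at ten concentrations up to 200 uM for 24 hr. Fixed nuclei were stained with Hoechst 33342, and nuclear diameter was quantified from automated images.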

Test [2] in a line: APR_HepG2_CellLoss_24hr: Apredica 24-hour HepG2 Assay for Cell Loss (AID 2282908).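 For AC50: fit in both directions so a hit may be cell loss or gain.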 The following applies: high-content imaging. The method in brief:
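Cell number is quantified by fluorescence imaging of Hoechst 33342-stained nuclei following dosing at 0.39–200 uM in 0.5% DMSO. Curves are fitted in both directions from the DMSO baseline.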

Test [3] can be described thus: APR_HepG2_MicrotubuleCSK_24hr: Apredica 24-hour HepG2 Assay for Microtubule CSK Stabilty (AID 2282909). Conditions: HepG2 microtubule cytoskeleton imaging, actives raise or lower the signal. The essentials:
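Steps: dose HepG2 for 24 h (0.39–200 uM, 0.5% DMSO); fix 30 min in 3.7% formaldehyde at room temperature; permeabilize; stain alpha-tubulin 60 min; image microtubule cytoskeleton at 20x. Signal change fitted in both directions relative to DMSO.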

Test [4] is described as follows: APR_HepG2_MitoticArrest_24hr: Apredica 24-hour HepG2 Assay for Mitotic Arrest (AID 2282910). Conditions: high-content imaging, actives raise or lower the signal. The method in brief: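 HepG2 human liver cells were exposed to compounds at 0.39–200 uM (10 concentrations, duplicate) in 0.5% v/v DMSO for 24 hr, then fixed and immunostained for phospho-histone H3 with Hoechst 33342. Mitotic arrest came from HCS fluorescent imaging, fitted bidirectionally against DMSO.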

A short description of test [5]: APR_HepG2_MitoMembPot_24hr: Apredica 24-hour HepG2 Assay for Mitochondrial Membrane Potential (AID 2282911). The following applies: imaging, actives raise or lower the signal. The method in brief: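 HepG2 cells exposed 24 h to 0.39–200 uM compounds in duplicate, 0.5% v/v DMSO final. MitoTracker Red CMXRos 250 nM loaded 30 min before formaldehyde fixation; high-content imaging at 20x, bidirectional fit versus DMSO.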

Test [6] can be described thus: APR_HepG2_MitoMass_24hr: Apredica 24-hour HepG2 Assay for Mitochondrial Mass (AID 2282912). Conditions: high-content imaging, actives raise or lower the signal. The method in brief:
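The liver line HepG2 was dosed in duplicate across a 0.39–200 uM series, with final DMSO held at 0.5% v/v, and harvested at 24 hr. High-content imaging measured mitochondrial dye staining.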

A short description of test [7]: APR_HepG2_p53Act_24hr: Apredica 24-hour HepG2 Assay for p53 Activation (AID 2282913).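 Note: p53 protein immunofluorescence averaged per cell in HepG2 with Hoechst nuclei.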 Conditions: high-content imaging, actives raise or lower the signal. The method in brief:
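HepG2 cells exposed 24 h to compounds at 0.39–200 uM in duplicate, 0.5% v/v DMSO final; fixed, permeabilized, stained with anti-p53 antibody and Hoechst 33342; fluorescence imaging; bidirectional curve fit versus DMSO.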

A short description of test [8]: APR_HepG2_CellCycleArrest_72hr: Apredica 72-hour HepG2 Assay for Cell Cycle Arrest (AID 2282914). Conditions: high-content imaging, actives raise or lower the signal. The method in brief: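 HepG2 cells exposed 72 h in duplicate to 0.39–200 uM compound, 0.5% DMSO final. Formaldehyde-fixed, Hoechst 33342-stained nuclei imaged at 20x, six fields per well; DNA content per valid cell quantified by cell-cycle image analysis, bidirectional fit versus DMSO.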

Test [9] can be described thus: APR_HepG2_CellLoss_72hr: Apredica 72-hour HepG2 Assay for Cell Loss (AID 2282915). Conditions: high-content imaging. The essentials: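 HepG2 cells were exposed for 72 hr to compounds at 0.39–200 uM (ten concentrations, duplicate) in 0.5% v/v final DMSO. Nuclei were stained with Hoechst 33342 after 3.7% formaldehyde fixation, imaged at 20x, and counted; fits bidirectional versus DMSO.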

Test [10] is described as follows: APR_HepG2_P-H2AX_72hr: Apredica 72-hour HepG2 Assay for H2AX Phosphorylation (AID 2282916).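 Note: phospho-histone H2A.x immunostain intensity per cell marking DNA damage.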 The following applies: imaging, actives raise or lower the signal. The essentials: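 Following 72 hr treatment with 0.39–200 uM compound, HepG2 cells were formaldehyde-fixed, permeabilized and stained for phospho-H2A.x; signal was measured by high-content imaging and fitted bidirectionally against DMSO controls.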

The nature of test [11]: APR_HepG2_MitoMembPot_72hr: Apredica 72-hour HepG2 Assay for Mitochondrial Membrane Potential (AID 2282917). Conditions: imaging, actives raise or lower the signal. The essentials:
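HepG2 cells exposed 72 h to compounds at 0.39–200 uM (0.5% v/v DMSO, duplicates); MitoTracker Red CMXRos 250 nM loaded 30 min before 3.7% formaldehyde fixation, imaged by HCS fluorescence. Bidirectional fit versus DMSO.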

Test [12] can be described thus: APR_HepG2_MitoticArrest_72hr: Apredica 72-hour HepG2 Assay for Mitotic Arrest (AID 2282918). The following applies: high-content imaging, actives raise or lower the signal. The essentials:
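HepG2 cells treated 72 h at 0.39–200 uM, 0.5% DMSO final; formaldehyde-fixed, stained with Hoechst 33342 and phospho-histone H3 antibody, imaged by high-content fluorescence; bidirectional fit versus DMSO.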

Test [13] can be described thus: APR_HepG2_MicrotubuleCSK_72hr: Apredica 72-hour HepG2 Assay for Microtubule CSK Stabilty (AID 2282919). Conditions: HepG2 microtubule cytoskeleton, high-content imaging, actives raise or lower the signal. The essentials: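 HepG2 human liver cells were dosed for 72 h at ten concentrations from 0.39 to 200 uM in duplicate (0.5% v/v DMSO final). Fixed, permeabilized cells were immunostained for alpha-tubulin (Cy5) with a Hoechst counterstain and imaged at 20x.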

The nature of test [14]: APR_HepG2_P-H2AX_24hr: Apredica 24-hour HepG2 Assay for H2AX Phosphorylation (AID 2282920). Conditions: high-content imaging, actives raise or lower the signal. The essentials:
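HepG2 cells dosed 24 h at 0.39–200 uM (10 points, duplicate, 0.5% DMSO final). Formaldehyde-fixed and permeabilized, then immunostained for phospho-H2A.x with Hoechst. Fluorescence quantified by high-content imaging, fitted bidirectionally versus DMSO.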

A short description of test [15]: APR_HepG2_StressKinase_72hr: Apredica 72-hour HepG2 Assay for Stress Kinase (AID 2282921). Conditions: HepG2 stress kinase (phospho-c-Jun) imaging, actives raise or lower the signal. The method in brief: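 Fluorescence intensity of Cy3-tagged anti-phospho-c-Jun antibody, quantified per cell from Hoechst-defined nuclei across six images per well, served as the read-out following 72 h exposure (0.39–200 uM, 0.5% v/v DMSO).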

Test [16] can be described thus: APR_HepG2_StressKinase_24hr: Apredica 24-hour HepG2 Assay for Stress Kinase (AID 2282922). Conditions: HepG2 stress kinase (phospho-c-Jun) imaging, actives raise or lower the signal. The method in brief: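 HepG2 cells exposed 24 hr to compound at 0.39–200 uM (10 concentrations, duplicate), 0.5% v/v DMSO final. Fixed in 3.7% formaldehyde, permeabilized with Triton X-100, immunolabeled for phospho-c-Jun with Hoechst 33342; HCS fluorescence imaging, bidirectional fit versus DMSO.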

Test [17] is described as follows: APR_HepG2_p53Act_72hr: Apredica 72-hour HepG2 Assay for p53 Activation (AID 2282923).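 Note: average cellular p53 protein immunofluorescence intensity in HepG2 cells.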 Conditions: high-content imaging, actives raise or lower the signal. The essentials: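 HepG2 monolayers receive test compounds in duplicate at ten concentrations (0.39 through 200 uM) for 72 hr. They are then formaldehyde-fixed, antibody-labelled for p53, Hoechst-stained and imaged, with activity fitted bidirectionally versus DMSO.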

A short description of test [18]: APR_HepG2_MitoMass_72hr: Apredica 72-hour HepG2 Assay for Mitochondrial Mass (AID 2282924).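 Note: MitoTracker Red CMXRos stain intensity per cell imaged as mitochondrial mass.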 The following applies: high-content imaging, actives raise or lower the signal. The essentials:
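HepG2 cells were exposed for 72 hr to compounds at 0.39–200 uM (ten concentrations, duplicate, 0.5% v/v DMSO final). Live cells were stained with 250 nM MitoTracker Red CMXRos for 30 min, then fixed in 3.7% formaldehyde and imaged by HCS fluorescence.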

Test [19] is described as follows: APR_HepG2_NuclearSize_72hr: Apredica 72-hour HepG2 Assay for Nuclear Size (AID 2282925). Conditions: high-content imaging, actives raise or lower the signal. The essentials: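 HepG2 cells were exposed to compounds at ten concentrations from 0.39 to 200 uM (duplicate, 0.5% DMSO final) for 72 hr. After fixation in 3.7% formaldehyde, nuclei were stained with Hoechst 33342 (2 ug/mL) and imaged at 20x.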

For `CC(C)(C)OOC(=O)c1ccccc1`, the AC50 in [1] was 38.6 µM (active); in test [2], 33.3 µM (active); in [3], 48.2 µM (active); in test [4], 20.5 µM (active); in [5] it was 33.8 µM (active); in [6], 34.1 µM (active). For the same compound, the AC50 in test [7] was 22.8 µM (active); in test [8] it was 21.8 µM (active); in test [9], 26.6 µM (active); in test [10], 35.1 µM (active); in test [11], 20.1 µM (active); in test [12], 23.1 µM (active). For the same compound, the AC50 in test [14] was 16.4 µM (active); in test [15], 50 µM (active); in test [17] it was 21.5 µM (active); in test [18], 54 µM (active). In addition, the call in test [13], in test [16] and in test [19] was inactive.
Turning to `Cc1ccc(N)c(N)c1`, the call in test [1], in test [2], in [3], in [4], in test [5] and in test [6] was inactive. For the same compound, the result in test [7], in test [8], in test [9], in [10], in test [11] and in [12] was inactive. The compound was classed as inactive in test [13], in test [14], in test [15], in test [16], in [17] and in test [18]. For the same compound, the result in [19] was inactive.
For `OCCCl`, the outcome in test [1], in test [2], in test [3], in test [4], in test [5] and in [6] was inactive. In addition, the compound was called inactive in [7], in test [8], in test [9], in test [10], in test [11] and in test [12]. Also, the call in [13], in test [14], in test [15], in test [16], in test [17] and in test [18] was inactive. In addition, the outcome in [19] was inactive.
In the case of `Clc1ccc(C(c2ccc(Cl)cc2)C(Cl)(Cl)Cl)cc1`, the AC50 was 56.5 µM (active) in test [1]; 57.9 µM (active) in test [2]; 50.1 µM (active) in test [4]; 30.3 µM (active) in test [5]; 44.4 µM (active) in test [6]; 54.7 µM (active) in test [7]. In addition, the AC50 in test [9] is 50.5 µM (active); in [10], 50.2 µM (active); in test [11] it was 30.4 µM (active); in [12], 42.6 µM (active); in [14] it was 50.5 µM (active); in [16] it was 51.9 µM (active). Further, the compound was called inactive in test [3], in [8], in test [13], in test [15], in test [17] and in [18]. In addition, the outcome in test [19] was inactive.
Regarding `Oc1ccc2ccc3cccc4ccc1c2c34`, the compound was classed as inactive in test [1], in [3], in test [8], in [15] and in test [17]. Besides, the AC50 was 77.9 µM (active) in test [2]; 82.2 µM (active) in [4]; 30.6 µM (active) in test [5]; 31.9 µM (active) in test [6]; 49.1 µM (active) in test [7]; 84 µM (active) in [9]. Besides, the concentration at half-maximal activity (AC50) in test [10] was 50.3 µM (active); in [11] it was 75.4 µM (active); in test [12], 63.9 µM (active); in test [13], 85.4 µM (active); in test [14], 62.9 µM (active); in test [16], 80.8 µM (active). In addition, the AC50 in [18] is 46.4 µM (active); in test [19] it was 69.6 µM (active).
`OCCCBr`: the compound was called inactive in [1], in test [2], in [3], in test [4], in test [5] and in test [6]. Moreover, the compound was classed as inactive in test [7], in test [8], in test [9], in [10], in [11] and in test [12]. For the same compound, the compound was called inactive in test [13], in test [14], in test [15], in test [16], in test [17] and in test [18]. Besides, in test [19], the outcome was inactive.
Regarding `ClC1=C(Cl)[C@]2(Cl)[C@H]3[C@H]([C@@H]4C=C[C@H]3C4)[C@@]1(Cl)C2(Cl)Cl`, the AC50 in test [1] is 53.8 µM (active); in [2] it was 46.5 µM (active); in test [4] it was 25.4 µM (active); in [6], 48.1 µM (active); in test [7], 49.7 µM (active); in test [8] it was 16.2 µM (active). In addition, the AC50 was 36.7 µM (active) in [9]; 42.6 µM (active) in [10]; 32.9 µM (active) in test [12]; 50.7 µM (active) in [14]; 53.4 µM (active) in test [15]; 45.3 µM (active) in test [17]. Also, the outcome in test [3], in test [5], in test [11], in test [13], in test [16] and in test [18] was inactive. In [19], the compound was classed as inactive.
